SMN2 splice enh – qHTS Assay for Enhancers of SMN2 Splice Variant Expression; HEK293 SMN2-luciferase splicing reporter, luminescence, 30-36 h; Potency, µM (series often up to 46.1 µM), for the others: top-dose activity change, positive = activation, hits mostly activators; 210,000 tested, 2.8% active; note: % of control where 0% means no effect; nearly all actives have a fitted effect of over 55% in size
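HEK293 cells carry an SMN2 […]–luciferase reporter in which exon 7 inclusion puts luciferase in frame. Cells were plated 10-12 h before compound addition, then incubated 30-36 h at 37C. ONE-Glo luminescence was read; sodium butyrate at 4.5 mM final served as control.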
Luc counter – Counterscreen for Luciferase (Kinase-Glo TM) Inhibition; Luciferin 4-monooxygenase (Photuris pensylvanica), Q27757; Kinase-Glo luciferase, ATP luminescence, 8 min; Potency, µM (highest dose often 38.3 µM), inactives show at the highest dose activity change, negative = inhibition, actives largely listed as inhibitors; 200,000 tested, 0.28% active; AID 1379, 2008; note: % is set by controls: 0 for no effect and ±100 for the full control effect; nearly all actives have a fitted effect of over 60% in size
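Compounds were added to a substrate mix at pH 7.2 (50 mM imidazole, 10 uM ATP, within the enzyme's linear range), followed by Kinase-Glo detection reagent; luminescence was measured after 8 minutes at ambient temperature.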
NPC1 prom act – qHTS Assay for NPC1 Promoter Activators; Huh7 NPC1 promoter luciferase reporter, 24 h; Potency, µM (titrated, usually from 9.22 µM), for inactives: top-dose activation, actives largely listed as activators; 320,000 tested, 2.4% active; note: % of control where 0% means no effect; nearly all actives have a fitted effect of over 60% in size
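Compounds in DMSO were transferred onto Huh7 NPC1-luciferase reporter cells pre-incubated 2 h; after 24 h at 37 °C, Amplite reagent was dispensed and luminescence recorded 10 min later.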
ELG1 genotox – qHTS screen for small molecules that induce genotoxicity in human embryonic kidney (HEK293T) cells expressing luciferase-tagged ELG1; 330,000 tested, 1.3% active; HEK293T ELG1-luciferase reporter, luminescence, 16 h; AID 504466, 2011; Potency, µM (series often up to 46 µM), inactives show at the highest dose activity change, positive = activation, hits mostly activators; note: % of control where 0% means no effect; nearly all actives have a fitted effect of over 60% in size
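Genotoxicity was scored as increased ELG1-luciferase reporter signal, measured by ONE-Glo luminescence (30 min, room temperature). Compound or vehicle exposure of the HEK293T reporter cells lasted 16 hr at 37°C.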
Rab9 prom act – qHTS Assay for Rab9 Promoter Activators. Huh7 Rab9 promoter-luciferase reporter, luminescence, 24 h. 320,000 tested, 2.8% active. Potency, µM (series often up to 9.22 µM), inactives show at the top dose activation, negative = inhibition, usual class: activators. AID 485297, 2010; note: % of control where 0% means no effect; nearly all actives have a fitted effect of over 60% in size
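Huh7 reporter line, Rab9 promoter upstream of luciferase. Compound exposure 24 h at 37 °C in reduced-serum medium with 10% FBS. Read-out: luminescence.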
FLuc counter – qHTS profiling assay for firefly luciferase inhibitor/activator using purifed enzyme and Km concentrations of substrates (counterscreen for miR-21 project). Luciferin 4-monooxygenase (Photinus pyralis), P08659. purified FLuc, Km substrates, luminescence inhibition. Potency, µM (top dose mostly 57.5 µM), inactives show top-dose activity change, negative = inhibition, usual class: inhibitors. 360,000 tested, 6.9% active. AID 588342, 2011;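 note: plate controls were vehicle for no effect and reference inhibitor for full effect; nearly all actives have a fitted effect of over 55% in size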
Target sequence (P08659 whole entry, looked up): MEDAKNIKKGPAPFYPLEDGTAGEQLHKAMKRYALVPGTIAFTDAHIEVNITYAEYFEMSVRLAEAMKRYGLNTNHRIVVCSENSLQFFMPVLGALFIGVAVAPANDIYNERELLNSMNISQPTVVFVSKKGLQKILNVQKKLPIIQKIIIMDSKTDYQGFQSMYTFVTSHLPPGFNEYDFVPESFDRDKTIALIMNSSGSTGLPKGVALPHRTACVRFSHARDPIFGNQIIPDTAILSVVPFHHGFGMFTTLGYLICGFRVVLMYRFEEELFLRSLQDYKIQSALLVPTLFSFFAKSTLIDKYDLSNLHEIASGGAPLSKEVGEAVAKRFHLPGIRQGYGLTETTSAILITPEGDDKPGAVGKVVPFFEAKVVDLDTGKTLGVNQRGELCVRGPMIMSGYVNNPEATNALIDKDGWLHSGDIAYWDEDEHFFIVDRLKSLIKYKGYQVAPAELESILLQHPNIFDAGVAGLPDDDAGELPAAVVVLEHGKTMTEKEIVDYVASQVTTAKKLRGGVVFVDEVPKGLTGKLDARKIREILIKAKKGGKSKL
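Biochemical qHTS of compounds, final roughly 60 µM downward over six points, against 10 nM purified firefly luciferase using Km concentrations of substrates (10 uM D-luciferin, 10 uM ATP) in Tris acetate pH 7.5 buffer; luminescence output.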
* marks the source's active call; other numbers are inactive results; ? = inconclusive; . = no result shown; [ ] = remark or other dose. Sampled rows, rich in hits. Any-hit rate of the full collection: about 7.5%. Calls come from the whole dose curve; as a rule, active = well fitted curve in the direction sought with a large enough effect; inconclusive = small, poorly fitted or top-dose-only effect, or another doubt; inactive = no such curve, though single readings can be large; an effect the other way counts as inactive or inconclusive. Potency is the fitted concentration of half-maximal effect.

SMILES | SMN2 splice enh | Luc counter | NPC1 prom act | ELG1 genotox | Rab9 prom act | FLuc counter
COc1ccc(C(=O)NCC(=O)n2nc(C)cc2C)cc1OC | -1% | 3% | -2% | 1% | 2% | -2%[2.3 µM]
CCC(=O)Nc1cccc(C(=O)/C=C/c2ccccc2)c1 | -88% | -14% | -2% | ? | 6% | 11µM*
Cc1cccc(-n2ccnc2SCC(=O)Nc2cccc3ccccc23)c1 | . | . | . | . | . | -3%
Clc1ccc(-c2nnc(CCc3ccccc3)o2)c(Cl)c1 | 13µM* | -1% | 2.5µM* | ? | 2µM* | 5.4µM*
Oc1ccc(Nc2ncnc3c2oc2ccccc23)cc1 | . | . | ? | ? | ? | 15µM*
COc1ccc(/C=C/C(=O)NC(=S)N2CCN(c3ccccn3)CC2)cc1 | . | . | 6% | 10% | 0% | 13µM*
COc1ccc(C(=O)c2ccccc2)c(O)c1 | -18% | 3% | 2% | ? | -3% | ?
Cc1ccc(Nc2nc(C)c(NC(=O)c3ccc(C)cc3)c(Nc3ccc(C)cc3)n2)cc1 | 8% | . | . | . | . | -1%
Cc1cc(C(=O)N/N=C/c2c(C)[nH]n(-c3ccccc3)c2=O)n[nH]1 | . | . | 0% | 2% | -2% | 5.4µM*
Cc1ccc(C(=O)Nc2nccs2)cc1S(=O)(=O)N1CCCCC1 | -32% | 7% | 0% | -2% | 3% | 17µM*
CC(=O)c1ccc(OC(=O)/C=C/c2ccccc2)cc1 | . | . | -3% | 2% | -2% | 2.7µM*
COCCNc1nc(-c2cc3ccccc3o2)cs1 | 3.2µM* | 3% | 1.6µM* | ? | 1µM* | 1.5µM*
CCCCOC(=O)c1nnc(-c2ccccc2)o1 | . | . | 1% | 3% | 2% | 12µM*
CN(C)/C=N/C(=S)Nc1ccc(Cl)c(Cl)c1 | 13% | -6% | 18% | ? | 24% | 17µM*
COc1cccc(C2=CC(c3ccccc3F)n3ncc(C(=O)Nc4ccc(C)cc4)c3N2)c1 (configuration not stated) | . | . | . | . | . | -1%
O=C(Nc1ccc2c(c1)OCCO2)C(=O)NC1CC1 | . | . | ? | ? | 2.8µM* | 4.8µM*
COc1ccccc1CN1CC[C@@]2(CCCN(C(=O)c3cc(C(F)(F)F)cc(C(F)(F)F)c3)C2)C1 | -12% | -2% | . | . | . | .
Cc1ccc(Nc2nnc(SC3CCOC3=O)s2)cc1 (configuration not stated) | 14% | 1% | 7% | 3% | -3% | 17µM*
Cc1cc(C(=O)N/N=C/c2ccc(O)c(O)c2O)c(C)n1-c1ccccc1 | -38% | -7% | 0% | -5% | -3% | 11µM*
CN(C)C(=O)c1ccc2c(c1)N(CC(=O)NCc1ccc(F)cc1)C(=O)C1CCCCN21 (configuration not stated) | . | . | . | . | . | -1%
N#Cc1cccc(NC(=O)N2CCC3(CC2)CCN(C(=O)c2cnccn2)CC3)c1 | -14% | 0% | . | . | . | .
Cc1ccc(S(=O)(=O)N2CCN(C(=O)c3c(-c4ccccc4)noc3C)CC2)c(C)c1 | . | . | -4% | -4% | 0% | 2%
CCOc1ccc2nc(SCC(=O)c3ccccc3)sc2c1 | 16% | 1% | 16% | 18µM* | 29% | 15µM*
COc1ccc2nc3c(cc2c1)c(NC(=O)c1cccs1)nn3CC(C)C | 13% | -1% | -3% | -1% | 19% | 7.6µM*
COc1cccc(/C=N/NC(=O)CN(C)S(=O)(=O)c2ccccc2)c1OC | . | . | 19% | 8% | 19% | 21µM*
SMILES | SMN2 splice enh | Luc counter | NPC1 prom act | ELG1 genotox | Rab9 prom act | FLuc counter
CCOc1ccc(NS(=O)(=O)c2cc(NC(=O)c3ccc(C)cc3)ccc2Cl)cc1 | -68% | 7% | -29% | -5% | -27% | 13µM*
CC(C)C(=O)Nc1ccc(NC(=O)c2cccs2)cn1 | 7% | 9% | ? | 18µM* | ? | ?
O=C(CSc1nc2ccccc2nc1SCC(=O)N1CCOCC1)N1CCOCC1 | 1% | 0% | -1% | -7% | -2% | -2%
N#Cc1ccc(Cn2ccnc2C(=O)Nc2ccccc2)cc1 | -7% | -7% | 4% | 8% | 6% | ?
O=C(Nc1ccc(-c2cn3ccsc3n2)cc1)C1COc2ccccc2O1 (configuration not stated) | 9% | -3% | ? | -1% | 3.2µM* | 27µM*
O=C(Cc1ccccc1)Nc1ccc2c(c1)OC1(CCCC1)O2 | . | . | 2.5µM* | ? | 2.5µM* | 4.8µM*
O=C(Cn1nc(-c2ccccc2)c2c(c1=O)CCCC2)Nc1ccc(F)c(Cl)c1 | 12% | . | . | . | . | -3%
COc1ccc(NC(=O)C(C)n2nc(-c3ccc(C)c(C)c3)ccc2=O)cc1OC (configuration not stated) | . | . | . | . | . | 5%
Cc1ccc(C(=O)N2CCC(c3c[nH]c4ccccc34)(c3c[nH]c4ccccc34)CC2)cc1 | 26% | . | . | . | . | -1%
O=C(COc1ccc(Cl)cc1Cl)NC(=O)N1CCOCC1 | 20% | -1% | -5% | 5% | -5% | 21µM*
Cc1cc2nc(-c3cccc(NC(=O)c4cccc5ccccc45)c3)oc2cc1C | 7% | . | . | . | . | 2.1µM*
Fc1ccc(N2CCN(Cc3ccccn3)CC2)cc1 | -5% | -2% | -7% | -2% | 9% | 0%
CCOc1ccccc1/C=N/NC(=O)c1cccc(S(=O)(=O)N2CCOCC2)c1 | 10% | -1% | -5% | 4% | -2% | -7%
CCOc1ccc(CNS(=O)(=O)c2ccc(-c3cc(C(F)(F)F)on3)s2)cc1 | . | . | . | . | . | 0%
CC(Oc1ccc2cc(-c3ccccc3)c(=O)oc2c1)C(=O)NCC1CCC(C(=O)O)CC1 (configuration not stated) | . | . | 1% | 5% | -4% | 21µM*
CC(C)Oc1ccc(C2CC(=O)N(c3cccc(C(=O)O)c3)C2=O)cc1 (configuration not stated) | 19% | 12% | 28% | ? | 3% | 17µM*
Cc1c(C)n(CCc2ccccc2)c2ncnc(NCCCO)c12 | . | . | 1.8µM* | ? | 1.6µM* | 11µM*
O=C(Cc1ccccc1)Nc1cc2c(cc1Cl)OCCCO2 | . | . | 3.2µM* | ? | 2.8µM* | 17µM*
COC(=O)N[C@@H](CCc1ccccc1)[C@]1(C(=O)OC)CCCC1=O | 10% | 0% | . | . | . | .
O=C(Nc1cccc(F)c1)c1ccc2snnc2c1 | 8% | . | . | . | . | 1%
CCOc1ccc(OCC)c(NC(=O)CCc2nc3cccnc3n2Cc2cccs2)c1 | -17% | . | . | . | . | -10%
CC1(C)CN=C(N(Cc2ccccc2)C(=O)Nc2ccccc2)S1 | -14% | -8% | ? | ? | ? | 15µM*
